The results in this text go back to PubChem BioAssay (NCATS).

Each structure is given as a SMILES string. Results filed as inconclusive are left out. Values without a mark were called inactive. Activity calls are given as the source filed them. The call rests on the fitted dose curve; in most records, active means well fitted cell-killing curve with a large enough effect; inconclusive means small, poorly fitted or top-dose-only effect, or effect the other way; inactive means no such curve, though single readings can be large or run the other way.
Potency means the concentration at half of the fitted maximal effect.

A short description of the test: qHTS of pediatric cancer cell lines to identify multiple opportunities for drug repurposing: Confirmatory screen for Saos-2 cells (AID 1347127). Further: nearly all actives have a fitted effect of over 60% in size. Conditions: Saos-2 osteosarcoma cell viability; series mostly up to 45.9 µM; activity change, negative = cytotoxic: at the top concentration. The text has this: Drug repurposing or repositioning has been offered as a strategy for drug development in oncology programs. This approach has special potential for childhood cancers and other rare or orphan diseases, where the expected return on new drug development has been a disincentive to pharmaceuticals.
In this project we exploit the poly-pharmacology of drugs to discover new indications via phenotypic screening of a panel of 19 well-characterized cell lines derived from solid tumors seen in children and adolescents. The goal is to identify approved drugs with previously unrecognized anticancer properties that has the potential to reveal new mechanisms and biological processes involved in carcinogenesis or drug resistance. We employed a titration-based paradigm (quantitative high-throughput screening or qHTS), where all compounds were tested at multiple concentrations for their effect on cell viability. Concentration-response curves (CRCs) were derived directly from the primary screen, and both potency and efficacy values were used to identify compounds with robust bioactivity profiles. We screened the NIH Chemical Genomics Center (NCGC) Pharmaceutical Collection (NPC) and Mechanism Interrogation Plate (MIPE) small molecule collections of approved and investigational compounds against these cell lines; and measured metabolically active cells after 48 hours of compound treatment as a proxy for cell viability.
Assay Submitter: Nathalia J. Martinez, National Center for Advancing Translational Sciences, National Institutes of Health, Rockville, MD, USA; email: natalia.martinez@nih.gov
[1] Shen, M et al. Quantitative high-throughput phenotypic screening of pediatric cancer cell lines identifies multiple opportunities for drug repurposing. Oncotarget 2017 Dec 19;9(4):4758-4772. PMID 29435139.
The cells were obtained from University of North Carolina (UNC), Pediatric Preclinical Testing Program (PPT), and Coriell Institute (CI).
qHTS cell viability assay:
Cells were assayed in growth media at a density of 500-1,000 cells/well. Five microliters of cells were dispensed into 1,536-well, white, solid-bottom, TC-treated plates (Greiner Bio One) using a multidrop dispenser and incubated at 37 degrees C, 5% CO2, under a humidified atmosphere for 5 hours. Twenty-three nanoliters of compounds and controls (neutral control DMSO or positive control bortezomib at final concentration of 2.3 µM) were subsequently transferred by Kalypsys pintool. For primary screens, the MIPE collection was tested at 11-point dilutions (final concentrations range from 0.78 nM to 46 µM) and the NPC collection at 8-point dilutions (final concentrations range from 0.59 nM to 46 µM). Compounds tested in follow-up screens were assayed at 11-point dilutions. Cells were incubated for 48 hours, followed by addition of 3 µL of CellTiter-Glo (Promega). After a 15 min incubation at room temperature, samples were analyzed for luminescence intensity using a ViewLux High-throughput CCD imager equipped with clear filters.
In the case of `O=C1c2c(O)ccc(O)c2C(=O)c2c(NCCNCCO)ccc(NCCNCCO)c21`, the Potency was 737 nM (active). On to `Clc1ccc(C(c2ccccc2Cl)C(Cl)Cl)cc1` (centres undefined), for which the “activity change, negative = cytotoxic” value was -14.9%. Consider `O=C(Nc1ccc([N+](=O)[O-])cc1Cl)c1cc(Cl)ccc1O`, for which the Potency was 2290 nM (active). The same measure, in the same setting: under `CC(COc1ccccc1)N(CCCl)Cc1ccccc1` (centres undefined) stands 14700 nM (active).

As to `CS(=O)(=O)Nc1ccc([N+](=O)[O-])cc1Oc1ccccc1`, the “activity change, negative = cytotoxic” value was 24.6%. On to `NC(=O)NO`, for which the “activity change, negative = cytotoxic” value is 5.96%. On to `CC(C)C(=O)Nc1ccc([N+](=O)[O-])c(C(F)(F)F)c1`, for which the call was inactive.

As to `Clc1ccc2nsnc2c1NC1=NCCN1`, the Potency was 20800 nM (active). For the compound `NC12CC3CC(CC(C3)C1)C2`, the call was inactive. For `CC[C@@]1(O)C(=O)OCc2c1cc1n(c2=O)Cc2cc3c(CN(C)C)c(O)ccc3nc2-1`, the Potency is 208 nM (active). For `CCC1(c2ccccc2)C(=O)NCNC1=O`, the “activity change, negative = cytotoxic” value is 1.48%. For the compound `COc1cc2c(c(OC)c1OC)-c1ccc(OC)c(=O)cc1[C@@H](NC(C)=O)CC2`, the Potency was 44.7 nM (active). `CCCCc1oc2ccccc2c1C(=O)c1cc(I)c(OCCN(CC)CC)c(I)c1`: the Potency is 44700 nM (active). Take `COC(=O)Nc1nc2ccc(C(=O)c3cccs3)cc2[nH]1`: the Potency was 131 nM (active).
